Screens (PubChem BioAssay)
SF-1 inh: inhibitors of human SF-1, primary screen, cell-based, CHO-K1, Gal4-SF-1 LBD, luciferase luminescence | hit rate 0.55% among 65,000 | CHO-K1 Gal4-SF-1 LBD luciferase reporter | inhibition, % at 10 µM;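 active means inhibition above the mean inhibition of all tested compounds plus 3 SD, cut at about 48% in these data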;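 further: 0% = SF-1 transfected cells with DMSO and 100% = mock-transfected cells lacking SF-1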
Target sequence (Q13285 whole entry, looked up, the tested form may be a part): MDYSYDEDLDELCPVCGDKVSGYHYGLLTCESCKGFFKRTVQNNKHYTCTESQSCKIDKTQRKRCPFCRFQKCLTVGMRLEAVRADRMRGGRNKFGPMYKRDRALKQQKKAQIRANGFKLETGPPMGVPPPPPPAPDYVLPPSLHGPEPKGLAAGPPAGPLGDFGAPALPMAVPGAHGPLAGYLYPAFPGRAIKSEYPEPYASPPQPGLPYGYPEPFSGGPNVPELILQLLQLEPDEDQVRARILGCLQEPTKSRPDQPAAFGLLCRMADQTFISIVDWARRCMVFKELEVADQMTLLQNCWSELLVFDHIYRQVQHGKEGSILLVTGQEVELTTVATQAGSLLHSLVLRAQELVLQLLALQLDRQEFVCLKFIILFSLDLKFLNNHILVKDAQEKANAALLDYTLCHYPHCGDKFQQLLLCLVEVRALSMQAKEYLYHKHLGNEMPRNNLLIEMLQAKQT
Active calls of the source: *. Only a selection was taken, and hits are over-represented in it overall.

SMILES	SF-1 inh
Cn1c(SCC(=O)N2CCCCC2)nnc1-c1ccc(S(=O)(=O)N2CCOCC2)cc1	10.5
O=C(COc1ccc(Cl)cc1Cl)Nc1ccccn1	-19.2
CCOc1ccc(C)cc1S(=O)(=O)Nc1cccnc1	-12.0
CC(=O)Nc1cccc(NC(=O)c2cc3ccccc3o2)c1	-87.2
COc1ccc(S(=O)(=O)N2CCCC2C(=O)Nc2ccc(O)cc2)cc1 (configuration not stated)	0.9
CCN(CC)C(=O)Oc1ccccc1NC(C)=O	20.0
O=C(CSC1=NCCS1)Nc1ccnc2ccccc12	66.9*
CCCCOc1ccccc1NC(=O)Cn1c(-c2nonc2N)nc2ccccc21	67.3*
CCOC(=O)c1c(N)sn(-c2ccccc2C)c1=S	-0.2
Nc1nonc1-c1nc2ccccc2n1Cc1ccc(Cl)cc1	21.5
CCN(C1CCCCC1)S(=O)(=O)c1ccc(S(=O)(=O)NCc2ccncc2)cc1	52.3*
COc1ccc(NC(=O)c2cc3ccccc3o2)cc1	-54.4
CC(CCc1ccccc1)NC(=O)C1CCN(C(=O)c2sccc2-n2cccc2)CC1 (configuration not stated)	7.6
CC1CC(C)CN(c2ncnc3c2cnn3-c2ccc(Cl)cc2)C1 (configuration not stated)	-70.8
COC(=O)c1ccc(CSc2nc3c(c(=O)n2-c2ccc(Br)cc2)SCC3)o1	6.9
CCOC(=O)CSC(CC)C(=O)Nc1nnc(CC)s1 (configuration not stated)	-20.5
COc1ccc(-c2cc(C(=O)OC3CCOC3=O)c3ccccc3n2)cc1OC (configuration not stated)	-5.9
CCOC(=O)c1sc(-c2ccc(OC)cc2)cc1N	-62.5
COc1cccc(-c2csc(NC(=O)C3CC3)n2)c1	-60.1
Cc1ccc(-n2ncc3c(N4CCCC(C)C4)ncnc32)c(C)c1 (configuration not stated)	-58.7
C(=N\n1cnnc1)/c1cn(Cc2ccccc2)c2ccccc12	5.9
O=C(Cn1nc(Cc2cccnc2)c2ccccc2c1=O)NCc1ccc2c(c1)OCO2	-4.1
c1ccc(-n2c(Cc3cn4ccsc4n3)nnc2N2CCOCC2)cc1	-5.9
CC(C)CC(NC=C1C(=O)OC(C)(C)OC1=O)C(=O)O (configuration not stated)	6.1
O=S(=O)(NCCSc1nnnn1-c1ccccc1)c1cccs1	-54.1
SMILES	SF-1 inh
COc1cccc(Cn2c(-c3nonc3N)nc3ccccc32)c1	-62.3
CN(C)S(=O)(=O)c1ccc(C(=O)Nc2ccc(CN3CCCC3)cc2)cc1	11.1
O=C(c1ccc2c(c1)OCO2)N1CCN(c2ccc(F)cc2)CC1	-7.1
O=C(CSc1cn(Cc2ccccc2)c2ccccc12)Nc1nccs1	-84.5
CCOC(=O)c1sc(Nc2nc3c(OC)cccc3s2)nc1C	-64.1
CC1CC(=O)N(CC(=O)Nc2ccc3c(c2)OCCO3)c2ccccc2S1 (configuration not stated)	-0.4
COc1ccc(C)cc1-n1nnnc1SCc1nc2ccccc2s1	-109.7
Cc1ccnc(SCC(=O)Nc2sc3c(c2C#N)CCCC3)n1	76.0*
O=C(c1ccccc1)C(CCC(CN1CCOCC1)C(=O)c1ccccc1)CN1CCOCC1 (configuration not stated)	74.1*
CCN(CC)S(=O)(=O)c1ccc(C(=O)NCc2n[nH]c(=S)n2Cc2ccccc2)cc1	3.7
COc1cc(CSc2nnnn2-c2ccc(C)cc2)cc(OC)c1OC	62.0*
Cc1ccc(S(=O)(=O)NCC(=O)OCN2C(=O)c3ccccc3C2=O)cc1	1.3
Cc1ccccc1OC(=O)CCC(=O)OCCCC(F)(F)C(F)(F)F	-3.3
CCOC(=O)C1CCCN(c2nc(C)nc3c2oc2ccccc23)C1 (configuration not stated)	17.2
Cc1ccc(-c2cc(C(=O)N3CCCC3)no2)cc1	50.9*
Cc1csc(SCC(=O)c2cc(C)n(Cc3cccs3)c2C)n1	60.1*
COc1cccc(C(=O)N2CCN(Cc3cccc(F)c3)CC2)c1	1.5
CS(=O)(=O)N1CCCC(C(=O)NCCN2CCC(Cc3ccccc3)CC2)C1 (configuration not stated)	-15.0
CCc1nnc2c3cnn(-c4ccc(C)c(C)c4)c3ncn12	-57.6
CCOC(OCC)P(=O)(c1ccccc1)c1ccccc1	-19.8
